Read-outs that look alike come from different tables or passages of the source.

For ten compounds, potency estimated from few doses results are on record in paper PMC11062922 (Nature Chemical Biology, 2023).

Common to all, as to parameters: species or system human, MV4-11 + K-562 + COLO205 + SK-N-BE2 + OVCAR-8
For one assay, the system named is FLT3. Conditions: read-out: apparent Kd, n = 1.
For another assay, the system named is FLT4. Conditions: read-out: apparent Kd, n = 1.
The next assay concerns MAP3K11. Conditions: read-out: apparent Kd; compound concentrations:100 nM and 1000 nM (sheet 'Samples'); n = 1.
A further assay deals with PRKCA. Conditions: read-out: apparent Kd; compound concentrations:100 nM and 1000 nM (sheet 'Samples'); n = 1.
A further assay relates to PRKCB. Conditions: read-out: apparent Kd; compound concentrations:100 nM and 1000 nM (sheet 'Samples'); n = 1.
A further assay deals with RET. As to conditions: read-out: apparent Kd; compound concentrations:100 nM and 1000 nM (sheet 'Samples'); n = 1.
A further assay concerns STRADA. Conditions: read-out: apparent Kd; compound concentrations:100 nM and 1000 nM (sheet 'Samples'); n = 1.
The test system of a further assay is FER. As to conditions: read-out: apparent Kd; compound concentrations: 100 nM and 1000 nM (sheet 'Samples'), CATDS: 0.23966612691904199; n = 1.
A further assay deals with IGF1R. As to conditions: read-out: apparent Kd; compound concentrations: 100 nM and 1000 nM (sheet 'Samples'), CATDS: 0.234502945323845; n = 1.
A further assay concerns INSR. As to conditions: read-out: apparent Kd; compound concentrations: 100 nM and 1000 nM (sheet 'Samples'), CATDS: 0.33480579514984299; n = 1.
Another assay concerns JAK2. Conditions: read-out: apparent Kd; compound concentrations: 100 nM and 1000 nM (sheet 'Samples'), CATDS: 0.21851313363519401; n = 1.
The test system of a further assay is MYLK3. Conditions: read-out: apparent Kd, compound concentrations: 100 nM and 1000 nM (sheet 'Samples'), n = 1.
In a further assay the test system is TNIK. As to conditions: read-out: apparent Kd; compound concentrations: 100 nM and 1000 nM (sheet 'Samples'), CATDS: 0.21425546336559301; n = 1.
In another assay the test system is TTK. As to conditions: read-out: apparent Kd, compound concentrations: 100 nM and 1000 nM (sheet 'Samples'), n = 1.
Another assay concerns GAK. As to conditions: read-out: apparent Kd; compound concentrations: 100 nM and 1000 nM (sheet 'Samples'), CATDS: 0.18485172893482499; n = 1.
For another assay, the system named is NUAK1. As to conditions: read-out: apparent Kd; compound concentrations: 100 nM and 1000 nM (sheet 'Samples'), CATDS: 0.245714515933597; n = 1.
The next assay relates to PLK4. Conditions: read-out: apparent Kd; compound concentrations: 100 nM and 1000 nM (sheet 'Samples'), CATDS: 0.36168703025704801; n = 1.
In another assay the test system is PTK2. Conditions: read-out: apparent Kd; compound concentrations: 100 nM and 1000 nM (sheet 'Samples'), CATDS: 0.26626379457403998; n = 1.
In another assay the test system is RIPK3. Conditions: read-out: apparent Kd; compound concentrations: 100 nM and 1000 nM (sheet 'Samples'), CATDS: 0.17836354308348701; n = 1.
For another assay, the system named is STK26. As to conditions: read-out: apparent Kd; compound concentrations: 100 nM and 1000 nM (sheet 'Samples'), CATDS: 0.187537130117577; n = 1.
A further assay has as its system TTN. Conditions: read-out: apparent Kd; compound concentrations: 100 nM and 1000 nM (sheet 'Samples'), CATDS: 0.25287309010543901; n = 1.
[1] abbreviates: compound concentrations: 100 nM and 1000 nM (sheet 'Samples'), CATDS: 1.
Where [2] appears, read: compound concentrations:100 nM and 1000 nM (sheet 'Samples').

As for `CC(C)c1ccc2c(c1)NC(=O)/C2=N/Nc1ccc(S(N)(=O)=O)cc1` [GW300653X], the potency estimated from few doses with FLT3 (setting [1]) was 716 nM.
As to `CN(C)C/C=C/C(=O)Nc1ccc(C(=O)Nc2cccc(Nc3ncc(Cl)c(-c4c[nH]c5ccccc45)n3)c2)cc1` [THZ1], the potency estimated from few doses with FLT3 (setting [2]) was 1310 nM; in the assay with FLT4 (setting [2]), 904 nM; with MAP3K11 it was 743 nM; in the assay on PRKCA it was 191 nM; in the assay with PRKCB, 727 nM; in the assay on RET, 921 nM. Also, in the assay on STRADA, the potency estimated from few doses was 2370 nM.
In the case of `COc1cc2c(cc1Nc1nc(N3CCc4ccccc43)c3cc[nH]c3n1)N(C(=O)CN(C)C)CC2` [GSK2186269A], the potency estimated from few doses was 915 nM with FER, 959 nM in the assay with IGF1R, 493 nM in the assay on INSR and 1130 nM in the assay on JAK2.
Turning to `CCS(=O)(=O)c1ccc(OC)c(Nc2ncc(-c3cccc(OC)c3)o2)c1` [GW580509X], the potency estimated from few doses in the assay with FLT3 (setting [2]) is 1130 nM.
`O=C1Nc2ccccc2/C1=C/Nc1ccc2[nH]c(=O)[nH]c2c1` [GW284408X]: the potency estimated from few doses was 348 nM in the assay on FLT3 (compound concentrations: 100 nM and 1000 nM (sheet 'Samples'), CATDS: 0.54453262493036503); 485 nM with MYLK3 (CATDS: 0.46220060091739101).
For the compound `O=C1Nc2ccccc2/C1=C/Nc1ccc(-n2cncn2)cc1` [GW301789X], the potency estimated from few doses with FLT3 (compound concentrations: 100 nM and 1000 nM (sheet 'Samples'), CATDS: 0.22267825375754199) is 1370 nM; in the assay on MYLK3 (CATDS: 0.63148030600185001), 176 nM; in the assay with TNIK, 1520 nM; with TTK (CATDS: 0.19017518811714801), 2180 nM.
As for `CCC(=O)Nc1cccc(Oc2nc(Nc3ccc(N4CCN(C)CC4)cc3OC)ncc2Cl)c1` [WZ4003], the potency estimated from few doses is 1600 nM with GAK, 760 nM with NUAK1, 371 nM in the assay with PLK4 and 643 nM in the assay with PTK2.
On to `COc1ccc(-c2nn3ncccc3c2-c2ccnc(Nc3ccc(Cl)c(C(F)(F)F)c3)n2)cc1` [GW829115X], for which the potency estimated from few doses in the assay on FLT4 (setting [1]) is 635 nM.
As for `Cl.N#Cc1cccc(Nc2ncc(-c3ccccc3)o2)c1` [GW627834A], in the assay on FLT3 (setting [1]), the potency estimated from few doses is 344 nM.
`Cc1ccc2c(c1)/C(=N/Nc1ccc(S(N)(=O)=O)cc1)C(=O)N2` [GW275944X]: the potency estimated from few doses in the assay on FLT3 (compound concentrations: 100 nM and 1000 nM (sheet 'Samples'), CATDS: 0.260396984763757) was 809 nM; in the assay with RIPK3, 1700 nM; in the assay on STK26, 1520 nM; with TTK (CATDS: 0.15958246539429699), 2270 nM; in the assay with TTN, 851 nM.
